Assay results taken from PubChem BioAssay (EPA / NIEHS).
Inconclusive results are not listed. The source holds several records for some structures; these can differ, active in one and inactive in another. Activity calls are given as the source filed them. Rule for the calls: active = hit-call score of the fitted dose curve at least 0.9, where 1 is the maximum; inconclusive = response in the unintended direction; inactive = score below 0.9.

biological target: Peroxisome proliferator-activated receptor gamma (Homo sapiens) (UniProt P37231); test: NVS_NR_hPPARg: NovaScreen (NVS) Nuclear Receptor Binding Assay for human Peroxisome Proliferator-activated Receptor gamma (PPARg) (AID 2283370)
Method in brief: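 Extracted receptor protein, cell-free; compound incubated 2 h then fluorescence polarization read. Baseline: DMSO. Actives from 25 uM duplicate screen re-run across concentrations.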

Sequence of Peroxisome proliferator-activated receptor gamma (Homo sapiens) (P37231 whole entry, looked up): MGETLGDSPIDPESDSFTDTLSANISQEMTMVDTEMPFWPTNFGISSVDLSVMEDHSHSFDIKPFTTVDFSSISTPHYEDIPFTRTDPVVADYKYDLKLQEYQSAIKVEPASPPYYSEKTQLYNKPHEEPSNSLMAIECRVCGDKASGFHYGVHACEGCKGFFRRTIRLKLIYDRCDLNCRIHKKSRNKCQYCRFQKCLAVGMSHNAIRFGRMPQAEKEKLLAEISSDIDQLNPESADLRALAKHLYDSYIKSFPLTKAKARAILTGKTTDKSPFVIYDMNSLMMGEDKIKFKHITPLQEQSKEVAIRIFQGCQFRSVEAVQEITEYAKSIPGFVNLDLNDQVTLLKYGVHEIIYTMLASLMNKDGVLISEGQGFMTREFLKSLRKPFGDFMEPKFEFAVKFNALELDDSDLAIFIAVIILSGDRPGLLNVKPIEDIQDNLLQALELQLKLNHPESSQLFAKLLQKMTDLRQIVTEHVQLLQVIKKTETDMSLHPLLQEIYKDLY

CN(C)[C@@H]1C(=O)C(C(N)=O)=C(O)[C@@]2(O)C(=O)C3=C(O)c4c(O)cccc4[C@@](C)(O)[C@H]3[C@H](O)[C@@H]12 was tested. Which AC50 did it give?
The AC50 was 20.2 µM (active).

And the outcome?
The outcome was “inactive”.

CNc1cnn(-c2cccc(C(F)(F)F)c2)c(=O)c1Cl was tested. Which outcome did it give?
Its outcome is “inactive”.

With CCCOCC(=Nc1ccc(Cl)cc1C(F)(F)F)n1ccnc1 as the compound, how does the AC50 read?
The AC50 was 17.6 µM (active).

For CCCCN(CC)c1c([N+](=O)[O-])cc(C(F)(F)F)cc1[N+](=O)[O-], which outcome is on record?
The outcome was “inactive”.

With CCOC(=O)CC(SP(=O)(OC)OC)C(=O)OCC (centres undefined) as the compound, how does the outcome read?
Its outcome is “inactive”.

With CCOP(=O)(OCC)Oc1cc(C)nc(C(C)C)n1 as the compound, how does the outcome read?
The outcome was “inactive”.

With CCCSP(=O)(OCC)SCCC as the compound, how does the outcome read?
Its outcome is “inactive”.

How did the outcome turn out when CCOP(=S)(OCC)Oc1ccc([N+](=O)[O-])cc1 was run?
Its outcome is “inactive”.

C=C(C)[C@H]1Cc2c(ccc3c2O[C@@H]2COc4cc(OC)c(OC)cc4[C@@H]2C3=O)O1 was tested. Which outcome did it give?
The outcome was “inactive”.

With CCC(CC)Nc1c([N+](=O)[O-])cc(C)c(C)c1[N+](=O)[O-] as the compound, how does the outcome read?
Its outcome is “inactive”.

biological target: human Serotonin Transporter (SERT), SLC6A4 (gene 6532) (UniProt P31645); test: NVS_TR_hSERT: NovaScreen (NVS) Transporter Assay for human Serotonin Transporter (SERT) (AID 2283372)
Method in brief: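 Radioligand binding to native SERT in human platelet membranes, read by filter-based scintillation counting 1 h after dosing. Primary screen in duplicate at 25 uM; actives followed up in concentration series; loss of signal versus DMSO baseline.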

Sequence of human Serotonin Transporter (SERT), SLC6A4 (gene 6532) (P31645 whole entry, looked up): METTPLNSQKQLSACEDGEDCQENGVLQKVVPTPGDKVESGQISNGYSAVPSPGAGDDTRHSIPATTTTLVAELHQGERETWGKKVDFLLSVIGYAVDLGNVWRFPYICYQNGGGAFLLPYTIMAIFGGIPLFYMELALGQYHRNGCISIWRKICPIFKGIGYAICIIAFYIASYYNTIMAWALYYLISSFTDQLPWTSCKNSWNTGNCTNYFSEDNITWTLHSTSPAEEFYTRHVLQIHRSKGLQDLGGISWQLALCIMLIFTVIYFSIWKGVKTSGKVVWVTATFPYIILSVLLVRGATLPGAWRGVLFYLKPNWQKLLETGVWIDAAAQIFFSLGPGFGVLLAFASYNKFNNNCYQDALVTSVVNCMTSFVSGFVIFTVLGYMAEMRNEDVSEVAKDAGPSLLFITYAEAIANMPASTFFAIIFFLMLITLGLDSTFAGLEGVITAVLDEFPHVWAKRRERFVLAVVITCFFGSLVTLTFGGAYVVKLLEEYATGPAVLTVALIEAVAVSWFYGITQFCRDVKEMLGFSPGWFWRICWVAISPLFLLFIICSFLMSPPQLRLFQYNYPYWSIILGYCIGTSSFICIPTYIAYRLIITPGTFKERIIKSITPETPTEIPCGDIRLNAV

How did the outcome turn out when CCCOCC(=Nc1ccc(Cl)cc1C(F)(F)F)n1ccnc1 was run?
The outcome was “inactive”.

For COc1ccc(C(=CC(=O)N2CCOCC2)c2ccc(Cl)cc2)cc1OC, which outcome is on record?
The outcome was “inactive”.

For CCOP(=S)(OCC)Oc1ccc([N+](=O)[O-])cc1, which AC50 is on record?
The AC50 was 7.25 µM (active).
